Experimental data from PubChem BioAssay (EPA / NIEHS).
Calls of active or inactive are those of the source. Rule for the calls: active = hit-call score of the fitted dose curve at least 0.9, where 1 is the maximum; inactive = score below 0.9.

Legend:
[1] = ATG_GLI_CIS: Attagene CIS-FACTORIAL HepG2 Assay for human Zinc Finger Protein GLI1 (AID 2282945); conditions: HepG2, Attagene cis-factorial reporter mRNA, GLI element; actives raise or lower the signal
Summary of the method: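 Bidirectional curve fits relative to DMSO, using reporter mRNA levels from RT-PCR plus capillary electrophoresis. Cells were HepG2 transiently carrying cis-regulated reporter constructs, harvested 24 h after dosing.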

[2] = ATG_ISRE_CIS: Attagene CIS-FACTORIAL HepG2 Assay for human Interferon Regulatory Factor 1 (IRF1) binding to an Interferon-Stimulated Response Element (ISRE) (AID 2282948); conditions: HepG2 ISRE cis-reporter (Attagene), mRNA transcription readout; actives raise or lower the signal
Summary of the method: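 Endogenous transcription factor activity read as reporter transcript abundance via RT-PCR and capillary electrophoresis. HepG2 cells transiently transfected, 24 h chemical exposure. Gain or loss fitted against DMSO baseline.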

[3] = ATG_M_32_CIS: Attagene CIS-FACTORIAL HepG2 Assay for M32 Transcription Factor (Internal Marker) (AID 2282949); conditions: HepG2 Attagene cis-factorial M32 reporter, mRNA; actives raise or lower the signal;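 note: background control marker of the multiplexed CIS panel rather than a real target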
Summary of the method: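 Using DMSO as baseline, bidirectional curve fits were applied to reporter mRNA signals. These came from transiently transfected HepG2 cells exposed for 24 h, with RNA analysed by RT-PCR, FAM primer extension, HpaI digestion and CE.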

[4] = ATG_M_06_CIS: Attagene CIS-FACTORIAL HepG2 Assay for M06 Transcription Factor (Internal Marker) (AID 2282950); conditions: HepG2 Attagene CIS-FACTORIAL M06 internal marker reporter; actives raise or lower the signal
Summary of the method: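 HepG2 liver cells, 24 h exposure. Reporter transcripts from transfected cis-element constructs quantified by RT-PCR/capillary electrophoresis fluorescence. Bidirectional curve fit against DMSO.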

[5] = target: Hepatocyte nuclear factor 6 (Homo sapiens) (UniProt Q9UBC0); assay: ATG_HNF6_CIS: Attagene CIS-FACTORIAL HepG2 Assay for human Hepatocyte Nuclear Factor 6 (HNF6) (AID 2282952); conditions: HepG2 Attagene cis-factorial HNF6 reporter transcription; actives raise or lower the signal
Hepatocyte nuclear factor 6 (Homo sapiens), sequence (Q9UBC0 whole entry, looked up, the tested form may be a part): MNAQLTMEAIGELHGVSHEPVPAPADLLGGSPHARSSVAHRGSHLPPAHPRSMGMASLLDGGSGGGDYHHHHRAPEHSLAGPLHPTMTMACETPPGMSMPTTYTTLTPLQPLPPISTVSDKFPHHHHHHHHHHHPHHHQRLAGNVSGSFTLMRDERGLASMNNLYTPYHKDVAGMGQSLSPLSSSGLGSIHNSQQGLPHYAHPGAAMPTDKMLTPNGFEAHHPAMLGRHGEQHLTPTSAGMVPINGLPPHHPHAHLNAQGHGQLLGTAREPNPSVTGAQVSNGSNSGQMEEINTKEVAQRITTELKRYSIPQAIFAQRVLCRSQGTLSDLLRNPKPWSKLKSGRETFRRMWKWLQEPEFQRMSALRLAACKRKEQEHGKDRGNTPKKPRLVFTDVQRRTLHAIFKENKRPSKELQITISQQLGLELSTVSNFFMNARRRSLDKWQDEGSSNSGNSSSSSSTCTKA
Summary of the method: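 Using cis-element reporters in HepG2 liver cells, the assay tracks endogenous factor-driven transcription 24 h post-dosing. Signal comes from 6-FAM-labelled, HpaI-digested RT-PCR fragments, with gain or loss scored against DMSO.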

[6] = target: Heat shock factor protein 1 (Homo sapiens) (UniProt Q00613); assay: ATG_HSE_CIS: Attagene CIS-FACTORIAL HepG2 Assay for human Heat Shock Transcription Factor 1 (HSE) (AID 2282953); conditions: HepG2 HSE cis-reporter, Attagene RNA transcription; actives raise or lower the signal
Heat shock factor protein 1 (Homo sapiens), sequence (Q00613 whole entry, looked up, the tested form may be a part): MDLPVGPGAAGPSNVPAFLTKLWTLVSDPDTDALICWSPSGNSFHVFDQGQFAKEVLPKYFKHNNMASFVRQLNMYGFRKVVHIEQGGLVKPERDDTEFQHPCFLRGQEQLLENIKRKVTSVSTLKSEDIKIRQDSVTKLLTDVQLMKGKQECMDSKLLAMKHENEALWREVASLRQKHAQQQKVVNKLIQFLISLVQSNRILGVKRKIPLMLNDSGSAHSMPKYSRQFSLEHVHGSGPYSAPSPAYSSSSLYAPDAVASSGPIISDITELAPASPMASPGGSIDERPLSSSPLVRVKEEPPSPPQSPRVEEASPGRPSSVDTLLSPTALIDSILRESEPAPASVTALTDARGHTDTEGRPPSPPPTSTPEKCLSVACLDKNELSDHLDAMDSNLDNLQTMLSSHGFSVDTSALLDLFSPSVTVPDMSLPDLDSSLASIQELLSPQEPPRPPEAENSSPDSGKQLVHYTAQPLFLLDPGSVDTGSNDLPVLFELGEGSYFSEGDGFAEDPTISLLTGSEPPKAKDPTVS
Summary of the method: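 Endogenous transcription factor activity captured via cis-promoter reporter units transfected into HepG2; treatment lasted 24 h. Fluorescence intensity of reporter fragments analysed with bidirectional curve fitting, DMSO baseline.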

[7] = ATG_PBREM_CIS: Attagene CIS-FACTORIAL HepG2 Assay for human Phenobarbital-responsive Enhancer Module (PBREM) (AID 2282955); conditions: HepG2 PBREM cis-reporter, Attagene multiplexed transcription; actives raise or lower the signal
Summary of the method: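 Multiplexed cis-reporter readout in human hepatoma HepG2 cells; PBREM-regulated transcript quantified after 24 h exposure by fluorescent RT-PCR fragment analysis. Signal changes up or down fitted relative to DMSO.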

[8] = target: Paired box protein Pax-6 (Homo sapiens) (UniProt P26367); assay: ATG_Pax6_CIS: Attagene CIS-FACTORIAL HepG2 Assay for human Paired Box 6 (PAX6) (AID 2282956); conditions: HepG2 CIS-FACTORIAL PAX6 reporter transcription, RNA readout; actives raise or lower the signal
Paired box protein Pax-6 (Homo sapiens), sequence (P26367 whole entry, looked up): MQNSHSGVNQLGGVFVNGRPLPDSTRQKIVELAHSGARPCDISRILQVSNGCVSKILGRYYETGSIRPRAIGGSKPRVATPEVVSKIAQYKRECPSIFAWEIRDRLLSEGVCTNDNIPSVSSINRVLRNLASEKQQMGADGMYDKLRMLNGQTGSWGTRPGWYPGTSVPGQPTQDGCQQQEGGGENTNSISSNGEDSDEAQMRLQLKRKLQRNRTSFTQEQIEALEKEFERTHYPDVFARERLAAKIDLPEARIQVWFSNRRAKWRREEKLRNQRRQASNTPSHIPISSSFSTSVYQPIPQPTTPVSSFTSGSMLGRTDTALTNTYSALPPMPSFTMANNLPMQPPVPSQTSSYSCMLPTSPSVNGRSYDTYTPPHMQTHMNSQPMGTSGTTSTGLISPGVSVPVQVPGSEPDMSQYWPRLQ
Summary of the method: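 Read-out is reporter transcript level, measured by RT-PCR with fluorescent primer extension and capillary electrophoresis after 24 h dosing of transfected HepG2 cells. Activity in either direction fitted relative to DMSO control.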

[9] = ATG_PXRE_CIS: Attagene CIS-FACTORIAL HepG2 Assay for human Pregnane X Receptor Element (PXRE) (AID 2282957); conditions: HepG2 Attagene CIS-FACTORIAL PXRE reporter, mRNA; actives raise or lower the signal
Summary of the method: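 Using HepG2 transfected with multiple reporter transcription units, endogenous factor-driven transcription was scored as reporter mRNA after 24 h exposure.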

[10] = ATG_PPRE_CIS: Attagene CIS-FACTORIAL HepG2 Assay for human Peroxisome Proliferator-activated Response Element (PPRE) (AID 2282958); conditions: HepG2 PPRE cis-element reporter, Attagene transcription factor profiling; actives raise or lower the signal
Summary of the method: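 DMSO served as negative control and baseline for bidirectional curve fitting. Signal came from PPRE-regulated reporter mRNA in HepG2 cells, measured 24 h post-dosing by RT-PCR, 6-FAM primer extension and capillary electrophoresis.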

[11] = ATG_RORE_CIS: Attagene CIS-FACTORIAL HepG2 Assay for human RAR-related Orphan Receptor Element (RORE) (AID 2282959); conditions: HepG2 Attagene cis-factorial RORE reporter, mRNA; actives raise or lower the signal
Summary of the method: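 Transfect HepG2 with MRTUs; treat 24 h; extract RNA; RT with oligo(dT); PCR with reporter-specific primers; 6-FAM primer extension; HpaI digest 2 h at 37 C; capillary electrophoresis. Fit vs DMSO, bidirectional.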

[12] = ATG_Sox_CIS: Attagene CIS-FACTORIAL HepG2 Assay for human SRY-box transcription factor (SOX) (AID 2282960); conditions: HepG2 Attagene cis-factorial SOX reporter, mRNA; actives raise or lower the signal
Summary of the method: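 Fluorescence-labelled cDNA fragments from reporter transcripts, sized by CE, give the signal. Cells: HepG2, transiently transfected with cis-regulated reporter units. Exposure 24 h; DMSO negative control; bidirectional curve fitting.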

[13] = target: Transcription factor Sp1 (Homo sapiens) (UniProt P08047); assay: ATG_Sp1_CIS: Attagene CIS-FACTORIAL HepG2 Assay for human Specificity Protein 1 (Sp1) (AID 2282961); conditions: HepG2 Sp1 cis-reporter transcription, actives raise or lower the signal
Transcription factor Sp1 (Homo sapiens), sequence (P08047 whole entry, looked up): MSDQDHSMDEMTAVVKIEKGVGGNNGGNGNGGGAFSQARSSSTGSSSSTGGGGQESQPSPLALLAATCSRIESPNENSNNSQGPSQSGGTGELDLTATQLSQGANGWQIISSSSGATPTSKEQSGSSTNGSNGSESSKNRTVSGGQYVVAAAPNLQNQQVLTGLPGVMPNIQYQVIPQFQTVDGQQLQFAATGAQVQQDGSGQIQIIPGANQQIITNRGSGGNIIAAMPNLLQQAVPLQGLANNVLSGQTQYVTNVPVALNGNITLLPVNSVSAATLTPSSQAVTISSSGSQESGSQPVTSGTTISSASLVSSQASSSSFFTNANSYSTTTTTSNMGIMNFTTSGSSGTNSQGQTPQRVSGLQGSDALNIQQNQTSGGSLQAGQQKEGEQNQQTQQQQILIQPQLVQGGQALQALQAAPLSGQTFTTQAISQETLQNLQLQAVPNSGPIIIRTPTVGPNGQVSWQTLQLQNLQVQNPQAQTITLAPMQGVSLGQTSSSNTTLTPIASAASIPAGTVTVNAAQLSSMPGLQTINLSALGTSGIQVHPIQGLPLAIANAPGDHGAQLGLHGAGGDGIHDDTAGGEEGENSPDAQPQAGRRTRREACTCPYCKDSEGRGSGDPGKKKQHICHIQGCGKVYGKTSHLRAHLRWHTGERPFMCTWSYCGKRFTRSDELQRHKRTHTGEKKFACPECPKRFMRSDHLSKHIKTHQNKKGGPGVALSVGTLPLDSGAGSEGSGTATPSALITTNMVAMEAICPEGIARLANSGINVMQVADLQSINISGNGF
Summary of the method: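 Chemicals are dosed onto HepG2 cells transfected with multiple cis-promoter reporter constructs, and after 24 h reporter RNA is reverse-transcribed, PCR-amplified and resolved by capillary electrophoresis for fluorescence quantitation; activity is scored up or down against DMSO.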

[14] = ATG_SREBP_CIS: Attagene CIS-FACTORIAL HepG2 Assay for human Sterol Regulatory Element Binding (SREBP) (AID 2282962); conditions: HepG2 Attagene cis-factorial SREBP reporter, mRNA; actives raise or lower the signal
Summary of the method: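 Endogenous SREBP activity read as cis-element-driven reporter transcript in transiently transfected HepG2, 24 h post-dosing; quantified via RT-PCR plus capillary electrophoresis of fluorescent fragments. Gain or loss of signal fitted relative to DMSO baseline.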

[15] = target: Signal transducer and activator of transcription 3 (Homo sapiens) (UniProt P40763); assay: ATG_STAT3_CIS: Attagene CIS-FACTORIAL HepG2 Assay for human Signal Transducer and Activator of Transcription 3 (STAT3) (AID 2282963); conditions: HepG2, Attagene cis-factorial STAT3 reporter transcription; actives raise or lower the signal
Signal transducer and activator of transcription 3 (Homo sapiens), sequence (P40763 whole entry, looked up): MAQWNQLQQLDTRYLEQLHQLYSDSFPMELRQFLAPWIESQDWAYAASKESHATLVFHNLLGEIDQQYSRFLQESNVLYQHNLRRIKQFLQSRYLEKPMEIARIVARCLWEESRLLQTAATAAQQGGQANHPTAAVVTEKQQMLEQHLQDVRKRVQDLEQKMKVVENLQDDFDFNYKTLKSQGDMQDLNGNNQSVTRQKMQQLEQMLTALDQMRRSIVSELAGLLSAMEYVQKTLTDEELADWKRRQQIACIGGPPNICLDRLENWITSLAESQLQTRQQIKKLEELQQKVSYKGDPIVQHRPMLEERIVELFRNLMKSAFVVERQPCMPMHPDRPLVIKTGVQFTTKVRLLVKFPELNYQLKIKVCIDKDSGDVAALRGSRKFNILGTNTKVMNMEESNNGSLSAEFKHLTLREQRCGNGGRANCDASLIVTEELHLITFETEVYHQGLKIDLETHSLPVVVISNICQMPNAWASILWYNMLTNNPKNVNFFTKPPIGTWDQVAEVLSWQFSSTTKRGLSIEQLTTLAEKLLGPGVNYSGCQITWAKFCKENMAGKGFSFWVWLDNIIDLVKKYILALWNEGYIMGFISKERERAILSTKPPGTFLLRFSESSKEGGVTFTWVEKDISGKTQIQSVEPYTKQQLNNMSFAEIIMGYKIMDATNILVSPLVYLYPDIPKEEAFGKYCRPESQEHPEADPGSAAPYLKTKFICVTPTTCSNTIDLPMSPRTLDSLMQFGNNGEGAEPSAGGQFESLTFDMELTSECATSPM
Summary of the method: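 Cis-factorial format: endogenous transcription factors in HepG2 drive transfected reporter units. After 24 h treatment, reporter RNA was reverse-transcribed, amplified, FAM-labelled and HpaI-digested before CE analysis; activity scored in both directions against DMSO.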

[16] = ATG_TA_CIS: Attagene CIS-FACTORIAL HepG2 Assay for human TA Basal Promoter (AID 2282964); conditions: HepG2 Attagene CIS-factorial TA basal promoter reporter; actives raise or lower the signal
Summary of the method: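 Fluorescence from labelled RT-PCR reporter fragments, separated by capillary electrophoresis, gives the signal. Cells: HepG2 transiently carrying multiple reporter units, 24 h chemical dosing. Gain or loss relative to DMSO.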

[17] = target: Hypoxia-inducible factor 1-alpha (Homo sapiens) (UniProt Q16665); assay: ATG_HIF1a_CIS: Attagene CIS-FACTORIAL HepG2 Assay for human Hypoxia Inducible Factor 1 (HIF1A) (AID 2282951); conditions: HepG2 Attagene cis-factorial HIF1a reporter transcription; actives raise or lower the signal
Hypoxia-inducible factor 1-alpha (Homo sapiens), sequence (Q16665 whole entry, looked up): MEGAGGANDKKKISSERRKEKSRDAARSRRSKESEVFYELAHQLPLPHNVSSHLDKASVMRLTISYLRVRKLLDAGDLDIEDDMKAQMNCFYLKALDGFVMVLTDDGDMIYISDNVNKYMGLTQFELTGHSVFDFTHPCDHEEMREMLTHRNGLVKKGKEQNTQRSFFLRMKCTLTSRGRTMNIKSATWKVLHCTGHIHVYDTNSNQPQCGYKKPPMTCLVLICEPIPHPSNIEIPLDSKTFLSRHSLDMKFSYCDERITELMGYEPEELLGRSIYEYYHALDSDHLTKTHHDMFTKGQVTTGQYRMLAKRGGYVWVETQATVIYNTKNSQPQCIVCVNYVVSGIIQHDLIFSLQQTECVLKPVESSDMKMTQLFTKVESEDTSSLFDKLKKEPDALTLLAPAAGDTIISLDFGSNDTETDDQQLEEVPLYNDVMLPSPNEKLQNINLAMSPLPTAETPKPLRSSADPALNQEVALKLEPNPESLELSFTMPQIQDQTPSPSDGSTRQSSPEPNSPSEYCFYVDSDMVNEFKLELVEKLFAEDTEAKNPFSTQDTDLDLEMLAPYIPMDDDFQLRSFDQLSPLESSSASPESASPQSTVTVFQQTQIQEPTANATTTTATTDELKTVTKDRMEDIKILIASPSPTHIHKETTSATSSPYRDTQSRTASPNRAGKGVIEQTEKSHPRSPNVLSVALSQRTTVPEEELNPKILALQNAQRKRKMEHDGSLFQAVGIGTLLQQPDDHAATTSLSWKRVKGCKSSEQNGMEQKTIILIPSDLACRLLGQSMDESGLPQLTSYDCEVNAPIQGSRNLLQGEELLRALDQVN
Summary of the method: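 Cis-element reporter constructs were transiently transfected into HepG2 cells, which were treated for 24 h; reporter RNA was reverse-transcribed, amplified, labelled and resolved by capillary electrophoresis.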

[18] = ATG_MRE_CIS: Attagene CIS-FACTORIAL HepG2 Assay for human Metal Responsive Element (MRE) (AID 2282954); conditions: HepG2 MRE cis-reporter transcription, Attagene multiplex; actives raise or lower the signal
Summary of the method: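 Multiplexed cis-reporter assay in human HepG2 liver cells, 24 h incubation with test chemical. Reporter transcripts measured by RT-PCR and capillary electrophoresis; values from bidirectional curve fitting versus DMSO.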

Measured: AC50

CCCCCCCCCCO[C@@H]1O[C@H](CO)[C@@H](O)[C@H](O)[C@H]1O
not listed: [17] | [18]
inactive: all other assays above

CCCC(O)C(CC)CO (stereo not given)
active: [9] 47.6 µM
not listed: [7] | [11] | [17] | [18]
inactive: all other assays above

CC/C=C\CCCCO
not listed: [4] | [7] | [10]
inactive: all other assays above

O=C(O)c1ccccc1O
not listed: [10] | [17]
inactive: all other assays above

CC1=CC[C@@H]2C[C@H]1C2(C)C
not listed: [4] | [5] | [7] | [16]
inactive: all other assays above

CC(CO)c1ccccc1 (stereo not given)
not listed: [4] | [10] | [13]
inactive: all other assays above

NNC(=O)OCc1ccccc1
not listed: [12] | [17]
inactive: all other assays above

N#CCCNCCC#N
not listed: [4]
inactive: all other assays above

CCOC(=O)C=Cc1ccccc1
active: [9] 27.8 µM
not listed: [6] | [12] | [17]
inactive: all other assays above

COC(=O)C(C)Oc1ccc(Oc2ncc(C(F)(F)F)cc2Cl)cc1 (stereo not given)
active: [18] 100 µM | [7] 77.7 µM | [9] 14.1 µM | [10] 34.3 µM | [11] 64.6 µM
not listed: [4]
inactive: all other assays above

C[N+](C)(C)CCO
not listed: [6] | [11] | [17]
inactive: all other assays above

CC(C)C(=O)c1ccccc1
not listed: [5] | [7] | [15] | [16] | [18]
inactive: all other assays above

CCCCCCCC1CCCC1=O (stereo not given)
active: [9] 27.9 µM
not listed: [4] | [7]
inactive: all other assays above

Cc1ccccc1S
active: [6] 113 µM | [8] 60.4 µM | [9] 19.7 µM | [12] 103 µM | [13] 80.3 µM | [14] 41.7 µM
not listed: [4] | [18]
inactive: all other assays above

O=C(O)c1cccc(Cl)n1
not listed: [7] | [11] | [16] | [17]
inactive: all other assays above

CC(=O)OC/C=C(C)/C=C/C=C(C)/C=C/C1=C(C)CCCC1(C)C
inactive: [3] | [17] | [5] | [7] | [10] | [11] | [15] | [16]
active: [1] 159 µM | [2] 72.8 µM | [6] 155 µM | [18] 100 µM | [8] 72.2 µM | [9] 0.426 µM | [12] 138 µM | [13] 172 µM | [14] 100 µM

CCn1cc(C(=O)O)c(=O)c2ccc(C)nc21
not listed: [5] | [7] | [17]
inactive: all other assays above

Nc1ccn([C@H]2CC[C@@H](CO)O2)c(=O)n1
not listed: [4] | [7] | [11] | [17]
inactive: all other assays above
